Results on one compound are retold here after the supplement of paper PMC6411743.

± gives the standard deviation of the averaged measurements. About 5,400 targets were measured; listed, in parts, are those with the largest changes and a random draw of the rest.

For the assay, the target named is T1, NUFIP2 (UniProt Q7Z417).
T1 sequence (whole entry): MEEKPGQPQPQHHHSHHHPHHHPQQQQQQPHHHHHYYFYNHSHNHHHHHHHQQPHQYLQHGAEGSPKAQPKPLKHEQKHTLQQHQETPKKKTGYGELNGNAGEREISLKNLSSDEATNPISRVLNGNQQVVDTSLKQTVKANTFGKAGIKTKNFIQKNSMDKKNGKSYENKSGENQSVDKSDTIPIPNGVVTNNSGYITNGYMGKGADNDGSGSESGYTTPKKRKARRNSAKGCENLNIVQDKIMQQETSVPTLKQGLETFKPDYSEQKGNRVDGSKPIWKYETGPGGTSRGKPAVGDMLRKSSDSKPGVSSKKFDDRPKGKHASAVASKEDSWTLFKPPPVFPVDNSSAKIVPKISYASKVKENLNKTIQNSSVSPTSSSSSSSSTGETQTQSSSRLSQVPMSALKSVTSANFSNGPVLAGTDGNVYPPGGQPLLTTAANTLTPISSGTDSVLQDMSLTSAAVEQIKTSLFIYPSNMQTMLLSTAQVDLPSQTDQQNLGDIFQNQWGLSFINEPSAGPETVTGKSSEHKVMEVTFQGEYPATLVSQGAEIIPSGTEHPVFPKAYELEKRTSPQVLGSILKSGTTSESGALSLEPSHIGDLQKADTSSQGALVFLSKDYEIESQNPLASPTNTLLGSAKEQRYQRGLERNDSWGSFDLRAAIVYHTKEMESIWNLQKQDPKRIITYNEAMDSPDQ
Nature of the assay: NP40-soluble protein abundance relative to vehicle (solubility fold change) (ratio); higher = more soluble protein in presence of GTP. Here is the method: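 Solubility proteome profiling in Jurkat crude lysate. Lysate was treated with Mg-GTP (0.1-10 mM) for 10 min at room temperature and 3 min at 37 °C, then solubilised with 0.8% NP40 and benzonase, followed by ultracentrifugation. Proteins were quantified by TMT10 LC-MS/MS; the value is the NP40-soluble abundance relative to the NP40-processed vehicle, from 3 independent experiments.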

With `Nc1nc2c(ncn2[C@@H]2O[C@H](COP(=O)(O)OP(=O)(O)OP(=O)(O)O)[C@@H](O)[C@H]2O)c(=O)[nH]1` [guanosine triphosphate], the NP40-soluble protein abundance runs as follows: (concentration: 0.1mM) 0.964 ± 0.079; (concentration: 0.5mM) 0.977 ± 0.14; (concentration: 1mM) 1.06 ± 0.12; (concentration: 2mM) 1.07 ± 0.15; (concentration: 4mM) 1.17 ± 0.15; (concentration: 6mM) 1.21 ± 0.15. For the same compound, the NP40-soluble protein abundance (concentration: 8mM) is 1.28 ± 0.089 and the NP40-soluble protein abundance (concentration: 10mM) was 1.34 ± 0.13.
